Source: PubChem (Broad Institute)
Many of the other results were omitted from the sample, so hits are more common in it than they were.
BL2 CD40 inh – CD40 pathway inhibition in BL2 cells; inhibition, % at 10 µM; AID 1053188; BL2 NF-kB luciferase reporter, CD40L-induced, 4 h; 0.94% of 83,000 active;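 active means mean inhibition of at least 50% with a set share of replicates also reaching that level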;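 further: 0% = neutral control wells and 100% = IKK inhibitor VII at 50 µM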
Active calls of the source: *; [ ] = dose if it differs, or a comment.

Results for C[C@@H]1CN(C)C(=O)c2cccc(NS(C)(=O)=O)c2O[C@H]1CN(C)S(C)(=O)=O ?
BL2 CD40 inh: -4

How did CCc1cc2c(COC(=O)c3cc(S(=O)(=O)N4CCOCC4)ccc3F)cc(=O)oc2cc1O do in these assays?
BL2 CD40 inh: 51*

How did N#C[C@H]1[C@H](c2ccccc2-c2ccccc2)[C@H](CO)N1C(=O)NC1CCCC1 do in these assays?
BL2 CD40 inh: 27[25 µM]

What do the screens show for `c1ccc2sc(-c3ccncc3)nc2c1`?
BL2 CD40 inh: -64

How did Nc1ccc(Sc2nnnn2-c2ccccc2)c(Cl)c1 do in these assays?
BL2 CD40 inh: 4

What do the screens show for `O=C(Nc1ccc(NC(=O)c2cccs2)cc1)c1ccc2c(c1)OCCO2`?
BL2 CD40 inh: 3

How did CC(C)[C@@H]1CC=CC[C@H](C)Oc2ccccc2C(=O)N(C)[C@@H](Cc2ccccc2)C(=O)N1 (mixture of isomers) do in these assays?
BL2 CD40 inh: 8[25 µM]

How did CCCNC(=O)[C@H]1[C@H](CO)[C@H]2Cn3c(cccc3=O)[C@H]2N1CC1CCCC1 do in these assays?
BL2 CD40 inh: 3

How did CO[C@@H](CN(C)S(=O)(=O)c1ccc(F)cc1)[C@@H](C)CN(C(=O)Nc1ccccc1F)[C@@H](C)CO do in these assays?
BL2 CD40 inh: -27

How did CCC(=O)NC[C@@H]1[C@@H](c2ccc(-c3cccc(F)c3)cc2)[C@@H](CO)N1CC1CC1 do in these assays?
BL2 CD40 inh: 3[25 µM]

What do the screens show for `Cc1nc(C)c(C(=O)Nc2ncc([N+](=O)[O-])s2)o1`?
BL2 CD40 inh: 69*

Results for CC(C)COC(=O)N(C)C[C@H]1OCc2ccccc2-c2c(n(C)c3ccccc23)C(=O)N([C@H](C)CO)C[C@@H]1C ?
BL2 CD40 inh: -2[25 µM]

Results for CO[C@@H]1CN(C)C(=O)c2cc(NC(=O)C3CCCC3)ccc2OC[C@@H](C)N(C)C[C@@H]1C ?
BL2 CD40 inh: 6

What do the screens show for `O=C(C[C@H]1C[C@@H]2c3cc(NC(=O)c4ccc5c(c4)OCO5)ccc3O[C@@H]2[C@@H](CO)O1)NCc1ccccn1`?
BL2 CD40 inh: 13[25 µM]

How did COc1ccc(C#Cc2ccc([C@@H]3[C@H](CO)N4CCCCN(C(=O)Nc5cccc(F)c5)C[C@@H]34)cc2)cc1 do in these assays?
BL2 CD40 inh: 68*[25 µM]

How did CC(=O)Nc1ccc(SC(Sc2ccc(NC(C)=O)cc2)c2ccccc2)cc1 do in these assays?
BL2 CD40 inh: -11

How did Cc1ccc(N2CC(C(=O)Nc3nccs3)CC2=O)cc1Cl (stereo unspecified) do in these assays?
BL2 CD40 inh: 61*

What do the screens show for `COCC(=O)Nc1ccc2c(c1)C(=O)N(C)[C@H]1CC[C@@H](CC(=O)N3CCc4ccccc4C3)O[C@H]1CO2`?
BL2 CD40 inh: 25[25 µM]

What do the screens show for `Cc1nc(Nc2nc3ccccc3o2)nc2c1CCC2`?
BL2 CD40 inh: active

What do the screens show for `CC(=O)N(C)C[C@H]1Oc2ccc(N(C)C)cc2C(=O)N(C)C[C@H]1C`?
BL2 CD40 inh: 1

Results for C/C=C/c1ccc([C@@H]2[C@H](CO)N(C(C)=O)[C@H]2CNC(=O)CC2CC2)cc1 ?
BL2 CD40 inh: -16

Results for CCNC1=C(Cl)C(=O)c2ccccc2C1=O ?
BL2 CD40 inh: -25

Results for COc1ccc(-c2onc(C)c2-c2ccc(C(=O)OC(C)C)o2)c(O)c1 ?
BL2 CD40 inh: 34*

How did N#C[C@H]1[C@@H](c2ccc(C#Cc3ccccc3F)cc2)[C@@H](CO)N1C(=O)C1CCC1 do in these assays?
BL2 CD40 inh: 8

Results for CNC[C@@H]1Oc2ncccc2C(=O)N(C)C[C@H]1C ?
BL2 CD40 inh: -4

What do the screens show for `COc1ccccc1S(=O)(=O)N1[C@@H]2CNC[C@H]1C2c1ccc(/C=C/c2ccccc2)cc1` (stereo partly specified)?
BL2 CD40 inh: 14[25 µM]

How did COc1ccccc1CNC(=O)C[C@@H]1C[C@@H]2c3cc(NS(=O)(=O)c4ccc(F)cc4)ccc3O[C@@H]2[C@H](CO)O1 do in these assays?
BL2 CD40 inh: 4[25 µM]

What do the screens show for `O=C(Nc1cccc(C(F)(F)F)c1)OCc1ccncc1`?
BL2 CD40 inh: 3

What do the screens show for `COc1ccc(-c2cc(C(=O)N3CC(C)CC(C)C3)c3ccccc3n2)cc1` (stereo unspecified)?
BL2 CD40 inh: -13

Results for CO[C@@H]1CN(C)C(=O)c2ccc(NC(=O)C3CCC3)cc2OC[C@@H](C)N(Cc2ccccn2)C[C@H]1C ?
BL2 CD40 inh: -1[25 µM]

How did O=C(C1CC1)N1C[C@@H]2[C@H](c3ccccc31)[C@H](CO)N2C(=O)Nc1cccc(F)c1 do in these assays?
BL2 CD40 inh: 8

Results for CN1c2ccc(-c3cccc(F)c3)cc2[C@H]2[C@H](CCN2C(=O)C2CC2)[C@H]1CO ?
BL2 CD40 inh: 53*

How did CC(=O)Nc1cccc2c1O[C@H](CN(C)C)[C@H](C)CN(C)C2=O do in these assays?
BL2 CD40 inh: 0

What do the screens show for `COc1cccc(-c2ccc3n(c2=O)C[C@H]2[C@H](CO)[C@@H](C(=O)NC4CCC4)N(S(C)(=O)=O)[C@@H]32)c1`?
BL2 CD40 inh: -10[25 µM]

How did CNc1cc2ncnc(Nc3cccc(Br)c3)c2cc1N do in these assays?
BL2 CD40 inh: -7[25 µM]

What do the screens show for `C[C@@H]1CN([C@H](C)CO)C(=O)c2cc(N(C)C)ccc2O[C@@H](C)CCCCO[C@@H]1CN(C)S(=O)(=O)c1cn(C)cn1`?
BL2 CD40 inh: -17[25 µM]

Results for Nc1nc2ccccc2n1/N=C/c1ccc2c(c1)OCO2 ?
BL2 CD40 inh: -83

How did CC(C)C[C@@H]1COCc2cn(nn2)CC[C@H](Cc2ccc(-c3ccccc3)cc2)C(=O)N1 do in these assays?
BL2 CD40 inh: -4

What do the screens show for `CCC(=O)Nc1cc(-c2nn(C)c(=O)c3ccccc23)ccc1N1CCCCC1`?
BL2 CD40 inh: 48*

Results for COc1cccc(NC(=O)N(C)C[C@H]2Oc3ncc(/C=C/c4ccccc4)cc3C(=O)N([C@H](C)CO)C[C@@H]2C)c1 ?
BL2 CD40 inh: 8[25 µM]

How did O=[N+]([O-])c1ccc(O)c(Nc2ncnc3ccccc23)c1 do in these assays?
BL2 CD40 inh: 0

How did O=C(Nc1ccc(N2CCOCC2)cc1)c1cnccn1 do in these assays?
BL2 CD40 inh: 81*

How did CC(C)C[C@@H](C=O)NC(=O)[C@H](CC(C)C)NC(=O)[C@H](CC(C)C)NC(=O)OCc1ccccc1 do in these assays?
BL2 CD40 inh: 64*[25 µM]

What do the screens show for `O=C(COC(=O)c1ccccc1[N+](=O)[O-])Nc1cccnc1Cl`?
BL2 CD40 inh: -35

Results for CC(C)NC(=O)N1[C@H](CO)[C@@H](c2ccccc2)[C@H]1CNC(=O)CN(C)C ?
BL2 CD40 inh: 2

How did COc1ccc2c3c([nH]c2c1)[C@@H](CO)N(C)CC31CCN(C(=O)CN(C)C)CC1 do in these assays?
BL2 CD40 inh: 0[25 µM]

What do the screens show for `N#CCSc1nc2ccccc2o1`?
BL2 CD40 inh: 11

How did CNS(=O)(=O)c1ccc(C)cc1 do in these assays?
BL2 CD40 inh: 6

Results for C[C@@H]1CN([C@H](C)CO)C(=O)c2ccccc2-c2ccccc2CO[C@@H]1CN(C)C(=O)c1cc(Cl)cc(Cl)c1 ?
BL2 CD40 inh: 66*[25 µM]
